Compounds with a hit are over-represented: about 6.1% of the library has one in this group of screens.
D1 agonist = agonists of human D1 dopamine receptor | P21728 | HEK293 T-REx D1 cells, calcium flux, agonist mode | activation, % at 2 µM | 360,000 compounds, 1% hits; in the data active means activation above about 30%; further: 0% is about no effect
Target sequence (P21728 whole entry, looked up): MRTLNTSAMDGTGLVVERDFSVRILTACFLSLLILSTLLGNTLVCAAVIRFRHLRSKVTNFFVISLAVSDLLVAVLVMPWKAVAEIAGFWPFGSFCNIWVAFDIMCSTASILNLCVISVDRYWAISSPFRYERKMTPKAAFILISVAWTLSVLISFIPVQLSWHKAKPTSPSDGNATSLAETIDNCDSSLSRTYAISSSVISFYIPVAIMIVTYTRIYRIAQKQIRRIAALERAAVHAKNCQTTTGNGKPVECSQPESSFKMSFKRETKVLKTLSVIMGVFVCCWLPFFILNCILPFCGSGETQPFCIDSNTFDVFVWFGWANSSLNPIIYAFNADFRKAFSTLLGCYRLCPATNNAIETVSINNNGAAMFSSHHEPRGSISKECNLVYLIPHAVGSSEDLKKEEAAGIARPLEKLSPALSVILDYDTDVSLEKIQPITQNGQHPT
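Inducible HEK293 T-REx D1 cells, force-coupled to calcium signalling, were plated at 4000 cells/well with tetracycline and held overnight at 30 C. After no-wash calcium dye loading, compound-evoked calcium rise over 180 s flagged agonists.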
DRD3 agonist = agonists of human D3 dopamine receptor | P35462 | D3R DiscoveRx beta-arrestin cells, luminescence, 90 min | max activation, % | 410,000 compounds, 0.58% hits | AID 652048; in the data active means max activation above about 30%; further: 0% is about no effect
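Agonist mode: compounds and dopamine controls were applied to plated cells for 90 min at 37 degrees C after an overnight attachment at 1500 cells/well. Luminescent read-out followed 30 - 60 minutes at room temperature with DiscoveRx detection reagent.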
D1 potentiator = human D1 dopamine receptor positive modulation; P21728; HEK293 TREx D1 cells, calcium flux, dopamine EC20 potentiation; potentiation, % at 10 µM; 360,000 compounds, 0.036% hits; AID 504651; in the data active means potentiation above about 30%; further: 0% is about no effect
D1 antag = human D1 dopamine receptor antagonism. 360,000 compounds, 3.2% hits. HEK293 TREx D1 cells, calcium flux, dopamine EC80; hits give low values. activity change, negative = inhibition, % at 10 µM; in the data active means activity change below about -30%; further: on the % scale 0 is the no-effect control and ±100 the full control effect
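HEK293 T-REx cells expressing inducible, force-coupled D1 receptor; no-wash Ca dye, 30–90 min RT. Cmpd → 180 s read at 1 Hz → EC80 DA → 180 s read.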
D3 antag = antagonists of human D3 dopamine receptor. P35462. D3R cells, DiscoveRx beta-arrestin luminescence, antagonist mode; hits give low values. max response, negative = inhibition, %. 360,000 compounds, 2.5% hits. AID 652054; in the data active means max response below about -50%; inconclusive means no clear call, values can overlap the other calls; further: on the % scale 0 is the no-effect control and ±100 the full control effect
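Cells expressing the human receptor were seeded at 1500 cells/well, incubated overnight at 37 degrees C in 5% CO2, then exposed to library compounds with dopamine controls for 90 minutes at 37 degrees C before luminescent detection.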
* hit, by the source's call; u = inconclusive; x = no result shown; ! = a repeat was not active.

SMILES	D1 agonist	DRD3 agonist	D1 potentiator	D1 antag	D3 antag
O=C(Nc1cccc(F)c1)c1ccc(S(=O)(=O)N2CCCCC2)cc1	12	-1	-8	-43*	1
COc1cn(-c2ccccc2)nc1C(=O)Nc1ccccc1	1	-2	-4	2	-1
COc1ccccc1N1CCN(C(c2cc3ccc(C)cc3[nH]c2=O)c2nnnn2C2CCCC2)CC1 (centres undefined)	1	-9	-4	10	-70*
CC1CCN(c2ncnc3ccccc23)CC1	22	2	-5	-34*	14
COc1ccc([C@H]2CC(=O)C=C(c3ccc(F)cc3OCc3ccccc3)C2)cc1	9	29	-1	x	5
O=C(O)c1cc(-c2ccc(/C=N/Nc3ccc([N+](=O)[O-])cn3)o2)ccc1Cl	12	-20	6	-8	-75*
COc1ccc(Cn2c(C(=O)O)c(CNC3CCCCCC3)c3ccc(OC)cc32)cc1	1	-12	1	9	x
O=C(CCCc1c[nH]c2ccccc12)NCCc1c[nH]c2ccccc12	3	-5	-4	-10	-19
NC1=NC2(CCCCC2)N=C(Nc2ccc(F)cc2F)N1	-1	5	-10	2	10
CN1CCN(c2ccc(NC(=O)COc3ccc4ccccc4c3)cc2)CC1	16	-12	-3	-39*	-5
O=C(Nc1nc(NC(=O)c2ccco2)n(-c2ccccc2)n1)c1ccccc1	-1	39*	-2	-14	12
CCOC(=O)CCCCN(Cc1ccccc1F)S(=O)(=O)c1ccc(F)c(C(=O)Nc2cc(Cl)cc(Cl)c2)c1	32*	-2	4	24	x
O=C(Nc1ccccc1)c1cc(S(=O)(=O)NCc2ccncc2)ccc1Cl	4	11	-5	-32*	0
COc1ccc(S(=O)(=O)N2CCN(CCOc3ccccc3Cl)CC2)cc1OC	6	36*	-14	-51*	-22
O=C(C(c1ccccc1)N1CCOCC1)N1CCOCC1 (centres undefined)	1	2	-2	-1	-26
COC(=O)CNC(=O)c1cccc(Cl)c1	4	3	-4	-32*	12
C[C@]12CCC(=O)C=C1CC[C@@H]1[C@@H]2[C@@H](O)C[C@@]2(C)[C@H]1CC[C@]2(O)C(=O)COC(=O)CCC(=O)O	1	-92	1	7	-61*!
COc1ccc(-c2nc(CS(=O)(=O)CC(=O)NC3CCC(C)CC3)c(C)o2)cc1 (centres undefined)	31*	-3	-5	-33*	7
COc1ccc(C(C[N+](=O)[O-])c2c(C)cc3ccccn23)cc1 (centres undefined)	1	-2	-6	6	-21
Cc1ccc(C(O)c2ncc(-c3ccccc3Cl)[nH]2)c(C)c1 (centres undefined)	x	3	x	x	5
COc1ccc(N2C(=O)NC(NS(=O)(=O)c3ccc(NC(C)=O)cc3)(C(F)(F)F)C2=O)cc1 (centres undefined)	-2	1	-9	-51*!	13
Cc1cc(=O)n2nc(N3CCCC(C(=O)NCc4ccco4)C3)sc2n1 (centres undefined)	4	-5	-2	9	5
O=C(CN1CCC(n2nnc3ccccc32)CC1)Nc1ccc2c(c1)CCC2	3	-7	-2	0	-65*
COc1ccc2oc(C(=O)N(Cc3ccco3)Cc3cccs3)c(C)c2c1	4	2	-2	-1	29
Cc1ccc(NC(=O)Nc2ncccc2C)cc1	5	-5	3	-18	27
SMILES	D1 agonist	DRD3 agonist	D1 potentiator	D1 antag	D3 antag
CSc1ccc(/C=C2\C(=N)N3N=C(CC(=O)N4CCOCC4)SC3=NC2=O)cc1	5	-2	-4	-2	6
CCc1cc(=O)oc2cc(C)c(CN3CCCC(C)C3)c(O)c12 (centres undefined)	-2	-24	4	-13	-28
COc1ccc(OC)c2nc3c(C(=O)NCCN(C)C)cccc3nc12	x	-9	x	x	-25
O=C(NCc1ccccc1CN1CCCC1)C1CCN(S(=O)(=O)c2ccc(F)c(F)c2)CC1	1	1	-10	-17	16
CCCCCCCCNC(C)C(O)c1ccc(SC(C)C)cc1 (centres undefined)	50*	-82	4	8	u
O=C(COC(=O)/C=C/c1ccc(C(F)(F)F)cc1)NC1CCCC1	5	1	-8	-49*	1
Cc1ccc(OCC(O)Cn2c(=N)n(CCN3CCCCC3)c3ccccc32)cc1 (centres undefined)	16	-10	0	-5	-63*
COCCCNCCOCCOc1ccc(Cl)cc1C(C)(C)C	38*	-8	-7	14	-23
CCN(c1ccccc1)S(=O)(=O)c1cc(C(=O)NCC(c2ccc(OC)cc2)N(C)C)ccc1C (centres undefined)	x	-20	x	x	-90*
CCOC(=O)CCSc1nc2c(c(C(F)(F)F)c1C#N)CCC2	-1	-1	4	-38*	u
Cc1ccc(Nc2nc(NCc3ccco3)c3ccccc3n2)cc1	47*	-10	-17	-66*	0
O=C(COc1ccc2oc3c(c2c1)CCCC3)Nc1cccc(Br)c1	12	1	-1	0	x
CC(C)Cc1ccc(C(C)CC2=CCC(CN(C)C)C2=O)cc1 (centres undefined)	x	-5	x	x	u
c1ccc(-c2ccccn2)nc1	2	13	-3	-14	-12
COc1cc(CNC(=O)OC2CC3CC2[C@H]2CCCCN2C3=O)cc(OC)c1 (some centres undefined)	x	4	x	x	-4
Cc1ccc(Cl)cc1NC(=O)/C(C#N)=C/c1c(C)n(Cc2ccccc2)c2ccccc12	13	-10	2	-10	x
Cc1ccc2c(Br)cc(Br)c(O)c2n1	x	-29	x	x	x
Cc1ccc(N2C(=O)c3cccc4c(N)ccc(c34)C2=O)c2cccnc12	334*	-3	8	-68*	3
Cc1noc(C)c1S(=O)(=O)N1CCCC(C(=O)NCCc2ccc(Cl)cc2)C1 (centres undefined)	1	1	6	6	-72*
CCOc1ccc(NC(=O)CCS(=O)(=O)c2ccc3c(c2)n(C)c(=O)c(=O)n3C)cc1	-1	4	-1	1	x
COc1ccc(-n2c(-c3ccco3)nc3c(cnn3-c3ccc(C)cc3)c2=O)cc1	5	5	-3	-2	13
